3CLpro inhibitor = SARS-CoV 3CLpro protease inhibition | P0C6X7 | recombinant SARS-CoV 3CLpro, quenched FRET peptide cleavage | inhibition, % at 6 µM | hit rate 0.14% among 290,000 | AID 1706; in the data active = inhibition above about 12%
Mtb BioA inh = BioA (M. tuberculosis) enzyme inhibition. purified M. tuberculosis BioA enzyme, plate reader. inhibition, % at 9.99 µM. hit rate 0.096% among 360,000. AID 602481; in the data active = inhibition above about 40%
GDH-TPI counter-1 = counter-screen for M. tuberculosis FBA inhibitors: GDH-TPI coupled enzymes; inhibition, % at 4.8 µM; hit rate 1.2% among 360,000; GDH-TPI coupled enzyme counterscreen, NADH absorbance; in the data active = inhibition above about 30%;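 note: 0% = DMSO wells and 100% = wells lacking the enzyme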
FadD28 FP inh = blocks FadD28 binding to the bisubstrate probe; hit rate 0.22% among 360,000; inhibition, % at 12.5 µM; fluorescence polarization; in the data active = inhibition above about 8.5%, passing the limit was not always enough
Mtb FBA inh = inhibits M. tuberculosis FBA enzyme. AID 588726. inhibition, % at 1 µM. purified M. tuberculosis FBA, fluorescence read-out. hit rate 2.3% among 360,000;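 note: 0% = vehicle and 100% = reference inhibitor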
Target sequence (P9WQA3 whole entry, looked up): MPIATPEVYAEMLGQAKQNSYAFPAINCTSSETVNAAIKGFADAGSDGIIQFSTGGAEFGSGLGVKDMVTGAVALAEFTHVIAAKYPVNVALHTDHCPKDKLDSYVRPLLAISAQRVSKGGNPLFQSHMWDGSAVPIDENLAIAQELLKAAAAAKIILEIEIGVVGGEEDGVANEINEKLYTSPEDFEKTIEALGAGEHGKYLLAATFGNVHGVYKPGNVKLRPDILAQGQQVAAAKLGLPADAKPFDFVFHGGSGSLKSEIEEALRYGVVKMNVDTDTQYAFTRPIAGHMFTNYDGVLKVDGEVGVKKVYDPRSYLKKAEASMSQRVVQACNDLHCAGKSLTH
Mtb FBA confirm = confirmation of M. tuberculosis fructose-bisphosphate aldolase inhibitors; shares compounds with Mtb FBA inh; purified M. tuberculosis FBA, fluorescence read-out; inhibition, % at 1 µM; hit rate 78% among 5,600;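 note: 0% = vehicle wells and 100% = reference inhibitor wells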
GDH-TPI counter-2 = counter-screen for M. tuberculosis FBA inhibitors: GDH-TPI coupled enzyme inhibition; hit rate 81% among 5,600; inhibition, % at 1 µM; shares compounds with Mtb FBA inh; GDH-TPI coupled enzyme counterscreen, fluorescence; in the data active = inhibition above about 10%
Numbers without * were called inactive. An excerpt weighted towards active compounds, which were near 3.1% of everything screened. Cut-off read from the data, not from the text of the source, unless noted: active = inhibition above about 27%; inactive = the rest.

Screening COC(=O)c1cc(COc2ccc3ccc(=O)oc3c2)c(C)o1 returned 3CLpro inhibitor 0, Mtb BioA inh 20, GDH-TPI counter-1 19, FadD28 FP inh -3, Mtb FBA inh 36*, Mtb FBA confirm 8 and GDH-TPI counter-2 1.
COc1cccc2c(=O)c(C(=O)NCc3cccs3)c[nH]c12 was read as 3CLpro inhibitor -3, Mtb BioA inh -2, GDH-TPI counter-1 12, FadD28 FP inh -1, Mtb FBA inh 34*, Mtb FBA confirm 32* and GDH-TPI counter-2 26*.
For C[C@@H]1CCCCO[C@H](CN(C)S(=O)(=O)c2ccc(F)cc2)[C@H](C)CN([C@@H](C)CO)C(=O)c2cc(NS(=O)(=O)c3ccc(F)cc3)ccc2O1 the results were Mtb BioA inh -4.
`CCOc1ccc(-c2cc(C(=O)N3CCN(C)CC3)c3ccccc3n2)cc1` gave 3CLpro inhibitor 2, Mtb BioA inh -1, GDH-TPI counter-1 19, FadD28 FP inh 0, Mtb FBA inh 92*, Mtb FBA confirm -8 and GDH-TPI counter-2 -6.
Screening Fc1cccc(-c2cc3nc(-c4ccccc4)cc(N4CCC5(CC4)OCCO5)n3n2)c1 returned 3CLpro inhibitor -7, Mtb BioA inh -3, GDH-TPI counter-1 7, FadD28 FP inh -5, Mtb FBA inh 53*, Mtb FBA confirm -2 and GDH-TPI counter-2 -6.
Cn1c(=O)c2cc(NC(=O)CCc3ccc(O)cc3)ccc2n1Cc1cccc(C(F)(F)F)c1 was read as Mtb BioA inh -1, GDH-TPI counter-1 7, FadD28 FP inh 1, Mtb FBA inh 101*, Mtb FBA confirm 7 and GDH-TPI counter-2 -7.
For Cc1ccc(-n2ncc3c2CCCC3NC(=O)CCc2c(C)noc2C)cc1C (configuration not stated) the results were 3CLpro inhibitor -3, Mtb BioA inh 3, GDH-TPI counter-1 -1, FadD28 FP inh -1, Mtb FBA inh 36*, Mtb FBA confirm active and GDH-TPI counter-2 active.
Screening CO[C@@H]1CN(C)C(=O)c2ccc(NS(C)(=O)=O)cc2OC[C@H](C)N(C)C[C@@H]1C returned Mtb BioA inh -4.
COc1ccc(OCC(=O)Nc2cc(-c3nn(C)c(=O)c4ccccc34)ccc2N2CCOCC2)cc1 was read as 3CLpro inhibitor -1, GDH-TPI counter-1 -2, FadD28 FP inh 0, Mtb FBA inh 27*, Mtb FBA confirm 6 and GDH-TPI counter-2 -3.
For COc1ccc(NC(=O)N(C)C[C@H]2OCCCC[C@H](C)Oc3ccc(N(C)C)cc3C(=O)N([C@@H](C)CO)C[C@@H]2C)cc1 the results were Mtb BioA inh 0.
`CO[C@H]1CN(C)C(=O)c2cc(NC(=O)NC3CCCCC3)ccc2OC[C@@H](C)N(CCc2ccccc2)C[C@@H]1C` gave Mtb BioA inh -3.
Screening CC(=O)N(C(C)=O)c1ncnc2c1c(-c1ccc(Cl)cc1)nn2C(C)(C)C returned 3CLpro inhibitor -1, GDH-TPI counter-1 -2, FadD28 FP inh 0, Mtb FBA inh 50*, Mtb FBA confirm -1 and GDH-TPI counter-2 1.
`Cc1ccc(S(=O)(=O)Nc2ccc3c(c2)CC(=O)N([C@H](C)CO)C[C@@H](C)[C@@H](CN(C)Cc2ccc(C(=O)Nc4ccccc4N)cc2)O3)cc1` gave Mtb BioA inh -2.
For C[C@H](CO)N1C[C@H](C)[C@@H](CN(C)CC2CCCCC2)Oc2ccc(NC(=O)CCC(F)(F)F)cc2CC1=O the results were Mtb BioA inh -4.
O=C(C[C@H]1CC[C@H](NC(=O)NC2CCCCC2)[C@@H](CO)O1)NCc1ccc(F)cc1 was read as Mtb BioA inh -3.
For C[C@@H]1CN([C@@H](C)CO)S(=O)(=O)c2ccc(C#CC3CCCC3)cc2O[C@H]1CN(C)C the results were Mtb BioA inh -2.
Screening C[C@@H]1CN([C@@H](C)CO)C(=O)c2cc(NS(=O)(=O)c3ccc(Cl)cc3)ccc2O[C@@H]1CN(C)C returned Mtb BioA inh -1.
`C[C@@H]1CN([C@@H](C)CO)C(=O)c2cc(NC(=O)c3ccncc3)ccc2O[C@@H](C)CCCCO[C@H]1CN(C)Cc1ccccc1` gave Mtb BioA inh 3.
O=c1c2c3nc4ccccc4nc3n(CC3CCCO3)c2ncn1CCc1ccccc1 (configuration not stated) was read as 3CLpro inhibitor 0, Mtb BioA inh -1, GDH-TPI counter-1 7, FadD28 FP inh -4 and Mtb FBA inh 25.
CCN1CCN(C(=O)c2cc3cc(F)ccc3[nH]2)CC1 was read as 3CLpro inhibitor -7, Mtb BioA inh 0, GDH-TPI counter-1 3, FadD28 FP inh 0, Mtb FBA inh 82*, Mtb FBA confirm 148* and GDH-TPI counter-2 96*.
`CS(=O)(=O)Nc1ccc2c(c1)[C@H]1C[C@@H](CC(=O)N3CCCCC3)O[C@H](CO)[C@H]1O2` gave Mtb BioA inh 1.
Screening CCCCn1c(-c2cccnc2)nc2cc3[nH]c(=O)c(C(C)C)nc3cc21 returned 3CLpro inhibitor -4, Mtb BioA inh 0, GDH-TPI counter-1 31*, FadD28 FP inh 0, Mtb FBA inh 64*, Mtb FBA confirm active and GDH-TPI counter-2 170*.
Screening CCOC(=O)c1cc(-c2ccccc2)sc1NC(=O)C(C)C returned 3CLpro inhibitor -3, GDH-TPI counter-1 1, FadD28 FP inh -2, Mtb FBA inh 37*, Mtb FBA confirm 125* and GDH-TPI counter-2 113*.
`O=C(Nc1c2ccccc2nc2ccccc12)C(Cl)(Cl)Cl` gave 3CLpro inhibitor -3, Mtb BioA inh -2, GDH-TPI counter-1 8, FadD28 FP inh 0, Mtb FBA inh 90*, Mtb FBA confirm 14 and GDH-TPI counter-2 3.
Nc1cccc(-c2cn3cccnc3n2)c1 was read as 3CLpro inhibitor -1, Mtb BioA inh 1, GDH-TPI counter-1 7, FadD28 FP inh 0 and Mtb FBA inh 6.
Screening COc1ccc2c(c1)CCc1cc(C(=O)N3CCN(c4ccc(N5CCOCC5)nn4)CC3)sc1-2 returned 3CLpro inhibitor -1, Mtb BioA inh 1, GDH-TPI counter-1 34*, FadD28 FP inh -2, Mtb FBA inh 41*, Mtb FBA confirm active and GDH-TPI counter-2 195*.
Cc1oc(-c2cccs2)nc1CSCC(=O)NC1CC1 was read as 3CLpro inhibitor 1, GDH-TPI counter-1 -6, FadD28 FP inh -1, Mtb FBA inh 35*, Mtb FBA confirm -2 and GDH-TPI counter-2 -6.
CCOC(=O)Cc1cc(=O)n2[nH]c(C)c(-c3ccccc3OC)c2n1 was read as 3CLpro inhibitor 2, Mtb BioA inh 0, GDH-TPI counter-1 -3, FadD28 FP inh 1 and Mtb FBA inh 7.
